GoLoco inh red – qHTS Assay for Inhibitors of RGS12 GoLoco Motif Activity (Red Fluorophore). Gai1:RGS12 GoLoco peptide FP, rhodamine, 10 min. Potency, µM (series often up to 61.6 µM), for inactives: at the top dose activity, negative = inhibition, usual class: inhibitors. actives 0.44% (n = 230,000). AID 880, 2007; active = well fitted inhibition curve with a large enough effect, not every such curve was filed as active; inactive = no such curve, though single readings can be large or run the other way; note: potency is the fitted concentration of half-maximal effect; nearly all actives have a fitted effect of over 30% in size
Target sequence (P63096 whole entry, looked up): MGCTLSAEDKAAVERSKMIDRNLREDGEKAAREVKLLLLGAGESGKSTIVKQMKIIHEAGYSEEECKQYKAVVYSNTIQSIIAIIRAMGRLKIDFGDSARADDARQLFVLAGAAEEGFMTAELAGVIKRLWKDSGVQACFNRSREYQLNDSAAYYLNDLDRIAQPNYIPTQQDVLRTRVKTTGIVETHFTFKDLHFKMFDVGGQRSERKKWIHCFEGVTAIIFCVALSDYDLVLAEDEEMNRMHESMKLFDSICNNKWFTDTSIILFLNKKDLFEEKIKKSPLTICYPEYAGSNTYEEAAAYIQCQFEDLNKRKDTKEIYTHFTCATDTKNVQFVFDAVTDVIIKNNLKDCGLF
TRb-SRC2 inh – qHTS for Inhibitors of the Interaction of Thyroid Hormone Receptor and Steroid Receptor Coregulator 2; Thyroid hormone receptor beta (Homo sapiens), P10828; TRbeta-SRC2 peptide binding, fluorescence polarization; receptor liganded with 1 µM T3; Potency, µM (doses to about 106 µM), for the others: at the top dose activity change, negative = inhibition, usual class: inhibitors; actives 0.065% (n = 280,000); active = well fitted inhibition curve with a large enough effect; inconclusive = small, poorly fitted or top-dose-only effect, or effect the other way;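 note: potency is the fitted concentration of half-maximal effect; plate controls were bound peptide for no effect and peptide without receptor for full effect; nearly all actives have a fitted effect of over 50% in size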
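Quantitative HTS by FP: 0.6 uM TRb LBD, 20 nM labeled SRC2 20-mer, 1 uM T3, 5% DMSO; 5 hr ambient incubation; % activity per concentration and potencies from concentration series.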
TexasRed fluor – Total Fluorescence Counterscreen for Inhibitors of the Interaction of Thyroid Hormone Receptor and Steroid Receptor Coregulator 2; TRb/SRC2 Texas Red total fluorescence interference; actives 0.29% (n = 280,000); Potency, µM (top dose mostly 106 µM), without a hit: top-dose fluorescence change, negative = quenching; active = well fitted curve in either direction with a large enough effect; inconclusive = small, poorly fitted or top-dose-only effect; note: potency is the fitted concentration of half-maximal effect
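Flags fluorescent or light-absorbing compounds by total fluorescence, S + 2P, at 555 nm excitation and 632 nm emission. Mixture: 20 nM Texas Red SRC2 peptide, 0.6 uM human TRb LBD, 1 uM T3, 5% DMSO; compound exposure 5 h at ambient temperature.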
Coupling enz – qHTS Assay for Inhibitors of Fructose-1,6-bisphosphate Aldolase from Giardia Lamblia: Coupling assay counterscreen | activity change, negative = inhibition, % at 58.2 µM, hits read low | coupling enzyme system counterscreen, AmpLite Red fluorescence | actives 0.67% (n = 290,000); in the data active = activity change below about -30%
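Activity here indicates interference with the coupling reaction, not aldolase inhibition. Compounds at 57.5 uM final met coupling enzymes for 10 min at RT; substrate and AmpLite Red detection followed, with a 525/598 nm fluorescence read after 20 min.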
* marks the source's active call; other numbers are inactive results; ? = inconclusive; · = not tested or not shown; ! = repeats disagree; [ ] = remark or other dose. Compounds with a hit are over-represented: about 0.93% of the library has one in this group of screens. Unless noted, % is set by controls: 0 for no effect and ±100 for the full control effect.

SMILES	GoLoco inh red	TRb-SRC2 inh	TexasRed fluor	Coupling enz
CCCN1CCCC2Cc3[nH]ncc3CC21 (stereo not given)	-4%	1%	35µM*![quencher]	·
CCC[CH2][Sn]([CH2]CCC)([O]C(C)=O)[O]C(C)=O	·	2%[201 µM]	0%[201 µM]	·
CC[C@]1(O)CC(O[C@@H]2CC(N(C)C)C(O)C(C)O2)c2c(cc3c(c2O)C(=O)c2c(O)ccc(O)c2C3=O)C1C(=O)OC (stereo not given in full)	10%	15%	40µM*[fluorescent]	-16
CN1CCN(c2ccccc2N)CC1	25µM*	-22%	15%	2
CN1CCN(c2ccc(Cl)cc2N)CC1	12%	7%[53 µM]	-3%[53 µM]	6
CN1CCN(c2ccc(N)cc2Cl)CC1	6%	0%	2%	-32*
COC(=O)[C@@H]1c2cc3c(c(O)c2[C@@H](O)C[C@]1(C)O)C(=O)c1c(O)cc2c(c1C3=O)O[C@H]1O[C@@]2(C)[C@@H](O)[C@H](N(C)C)[C@H]1O	33%[14.2 µM]	·	·	·
CCN(CC)c1ccc(N=Cc2c(O)n(Cc3ccco3)c(=O)[nH]c2=O)cc1	10%	0%	-1%	-1
Clc1ccc([C@@]2(Cn3cncn3)C[C@@H](Br)CO2)c(Cl)c1	·	-8%[201 µM]	-3%[201 µM]	·
O=C(O)CC1OCC=C2CN3CCC45C6=CC(=O)C(=O)C([N+](=O)[O-])=C6NC4C1C2CC35 (stereo not given)	-5%	?	-11%	-92*
Oc1c(Br)cc(Br)cc1Br	4%	-10%[201 µM]	-4%[201 µM]	·
Cc1ccc(O)cc1	-4%	-2%	-1%	-1
[CH3][Sn]([CH3])([Cl])[Cl]	·	2%[201 µM]	-2%[201 µM]	·
O=C1C=CC(=O)C(Cl)=C1	1.8µM*	-1%	-8%	-22
CCCCNC(=O)c1c(N)n(CCCOC)c2nc3ccccc3nc12	-1%	?	1%	-39*
CCCCC/C=C\C/C=C\C/C=C\C/C=C\CCCC(=O)Nc1ccc(O)cc1C	9%	-16%	3.5µM*![quencher]	-7
Cc1cc(Cl)ccc1O[C@H](C)C(=O)O	·	2%[201 µM]	-4%[201 µM]	·
CCOc1cc(C(C)(C)C)ccc1C1COC(c2c(F)cccc2F)=N1 (stereo not given)	·	0%[201 µM]	0%[201 µM]	·
CCOC(=O)c1c(/N=C/c2c(O)n(-c3ccccc3F)c(=S)[nH]c2=O)sc2c1CCCC2	202%	-1%	2%	-49*
O=C(Oc1ccccc1)N1CCC[C@@]2(CCN(C(c3ccccc3)c3ccccc3)C2)C1	15%	·	·	-34*
CCCCNC(=O)OCC#CI	·	0%[201 µM]	-8%[201 µM]	·
CC(O)CN(CC(C)O)CC(C)O (stereo not given)	·	0%[201 µM]	-5%[201 µM]	·
COc1ccc(/C(=C/C(=O)N2CCOCC2)c2ccc(Cl)cc2)cc1OC	·	-4%[201 µM]	-1%[201 µM]	·
COCCNC(=O)c1c(NC(=O)c2ccc(Br)o2)n(Cc2ccccc2)c2nc3ccccc3nc12	11%	-18%	1%	-44*
CCOP(=O)(OCC)C(NC(=O)c1cccc(C)c1)C(Cl)(Cl)Cl (stereo not given)	3%	0%	-3%	-3
SMILES	GoLoco inh red	TRb-SRC2 inh	TexasRed fluor	Coupling enz
O=C1NC(=O)N(c2ccc(Cl)cc2)C(=O)/C1=C\c1ccc(Sc2nc3ccccc3[nH]2)o1	-35%	?	45µM*[fluorescent]	-3
O=C1C=CC(=O)c2ccccc21	·	-5%[201 µM]	-6%[201 µM]	·
O=[N+]([O-])c1ccc(Oc2ccc(Cl)cc2Cl)cc1	·	0%[201 µM]	0%[201 µM]	·
COc1ccc(Cc2nccc3cc(OC)c(OC)cc23)cc1OC	5%	9%	0%	-32*!
CN(C)C1C(=O)C(C(N)=O)=C(O)[C@@]2(O)C(=O)C3=C(O)c4c(O)cccc4[C@@](C)(O)C3CC12 (stereo not given in full)	35µM*	0%	?	-21
CN1CC=C2C(C#N)=C(N)C(C#N)(C#N)C(c3ccncc3)C2C1 (stereo not given)	25µM*	-24%	12%	-17
CC1COC(Cn2cncn2)(c2ccc(Oc3ccc(Cl)cc3)cc2Cl)O1 (stereo not given)	·	-6%[201 µM]	0%[201 µM]	·
COc1ccc2c(c[n+](C)c3c4cc5c(cc4ccc23)OCO5)c1OC	21%	?	-18%	-39*!
O=C(O)CC1OCC=C2CN3CCC45c6ccccc6NC4C1C2CC35 (stereo not given)	2%	-2%	-7%	0
N[C@@H](Cc1cc(Br)c(O)c(Br)c1)C(=O)O	11µM*!	-1%	0%	0
CCOP(=O)(OCC)C(NC(=O)c1ccccc1C)C(Cl)(Cl)Cl (stereo not given)	-12%	0%[53 µM]	3.2µM*[quencher]	-3
CCOP(=O)(OCC)C(NC(=O)c1cccc2ccccc12)C(Cl)(Cl)Cl (stereo not given)	12%	-17%[53 µM]	32µM*[quencher]	-12
Nc1c(C(=O)NCC2CCCO2)c2nc3ccccc3nc2n1Cc1ccco1 (stereo not given)	21%	-1%	-4%	-1
CN(C)c1ccc(/C=C/C=C2/C(=O)NC(=O)N(c3ccccc3)C2=O)cc1	-163%	?	3.2µM*[fluorescent]	-8
CC[N+](C)(CC)CCCOC(=O)C(O)(c1ccccc1)C1CCCCC1 (stereo not given)	6.3µM*	5%	0%	-1
CCOP(=O)(OCC)Oc1nc(Cl)c(Cl)cc1Cl	·	-3%[201 µM]	0%[201 µM]	·
O=C(Cc1cc(=O)[nH][nH]1)N/N=C/c1ccccc1Cl	5%	-9%	1413µM*[quencher]	-4
COCCNC(=O)c1c(N)n(CCC(C)C)c2nc3ccccc3nc12	3%	3%	-3%	-36*
O=C1Nc2ccc(Br)cc2C(c2ccc(Cl)cc2)=NC1O (stereo not given)	·	·	·	-34*
CC(C)OCCCNC(=O)c1c(N)n(Cc2cccs2)c2nc3ccccc3nc12	1%	6%	1%	-46*
O=C(CSC1c2ccccc2-c2ccccc21)N/N=C/c1ccccc1C(=O)O	-7%	-13%	-1%	1
CC(C)CCn1c(N)c(C(=O)NCc2cccs2)c2nc3ccccc3nc21	-7%	-27%	-1%	-21
CCSC(C)CC1CC(=O)C(/C(CC)=N/OC/C=C/Cl)=C(O)C1 (stereo not given)	·	-7%[201 µM]	-13%[201 µM]	·
CCOC(=O)c1c(NS(=O)(=O)c2ccccc2)n(CCCOC)c2nc3ccccc3nc12	11%	?	2%	-39*
Cc1nc2c(=O)n(C)c(=O)nc-2n(C)n1	-2%	-16%	-2%	-2
CCN(CCO)c1ccc(N=Cc2c(O)n(C)c(=S)[nH]c2=O)cc1	175%	9%	0%	-47*
COc1cc(/C=C2\C(=O)NC(=O)N(c3ccccc3)C2=O)cc(OC)c1O	38%	-2%	2%	-33*
CCN(CC)c1ccc(CN(C)CCc2ccc(OC)c(OC)c2)cc1	-12%	4%	-1%	-1
Nc1c(C(=O)NC2CCCC2)c2nc3ccccc3nc2n1CC1CCCO1 (stereo not given)	·	1%	-4%	-46*

Screening results deposited in PubChem BioAssay by National Center for Advancing Translational Sciences (NCATS).
